The text below walks through data of ChEMBL document CHEMBL3988442, “University of Dundee, Small-Polar-MMV Screening Library” (2021).

Out of some 69,000 compounds screened, about 950 (1.4%) showed an effect of 50% or more. The list comes from a sample in which strong results are over-represented; it also holds similar structures and randomly drawn compounds.

The assay concerns Mycobacterium tuberculosis. Briefly: Cornell M. t heat shock assay. Also: in the data most compounds retested in dose-response had high values. The class given is functional, organism-based. Details: dose or concentration left out as unconfirmed.
`CN(C)CCNC(=O)c1ccc2ccc(N(C)CC3CC3)n2c1`: the “Percent Effect” value is -34.83%.
Then `CCCC(=O)N(CCCN1CCOCC1)c1nc2c(Cl)cccc2s1.Cl`, with 25.9%.
Take `COCCN(C)c1ccc(NCc2cscn2)nc1`: the “Percent Effect” value is on record as 13.97%.
Turning to `c1ccc(-c2nnc(CNCC3CCCN3c3cccnn3)o2)cc1` (centres undefined), the “Percent Effect” value was -22.96%.
For the molecule `CC(=O)N1CCc2c(nc(N(C)C)nc2NC(C)Cc2cccs2)C1` (centres undefined), the “Percent Effect” value is 23.93%.
Then `Cl.Cn1cc(C(=O)NCc2cncc3c2CCN(S(C)(=O)=O)C3)cn1`, with 36.5%.
For `N#Cc1cccc(OC23CCCN(CC2)C3)c1` (centres undefined), the “Percent Effect” value is recorded as -19.96%.
For the molecule `Cc1ccc(CN(CCCn2ccnc2)Cc2ccccc2O)s1.O=C(O)CC(O)(CC(=O)O)C(=O)O`, the “Percent Effect” value is 35.85%.
`Cc1ccc(Cl)cc1N1CCC(CNC(=O)CCn2ccnn2)C1` (centres undefined): the “Percent Effect” value was determined as 62.44%.
Regarding `Cc1cc(-c2cnn(CCNC(=O)C3CC3)c2C2CC2)on1`, the “Percent Effect” value is on record as -1.703%.
Then `CCc1cc(NCCCNS(C)(=O)=O)nc(-c2ccccn2)n1`, with 56.84%; and `CN1[C@H]2CC[C@@H]1CN(c1nc(-c3ccncc3)nc3c1cnn3C)CC2`, with -0.0303%.
For the molecule `COc1cccc(C2CCN(c3ccc4cc[nH]c4n3)C2)c1OC` (centres undefined), the “Percent Effect” value was 36.99%.
Then `CCN1CCC(CC(=O)NCC(O)c2ccc3ccccc3c2)CC1` (centres undefined), with 13.11%; and `CN(C)S(=O)(=O)c1ccc(-c2nc(C#N)c(NC(C)(C)C)o2)o1.Cl`, with 74.72%.
As for `Cc1nc(CN2CCO[C@@H]3CN(Cc4ccccn4)CC[C@@H]3C2)cs1.O=C(O)C(F)(F)F.O=C(O)C(F)(F)F`, the “Percent Effect” value is on record as -0.9653%.
The figure for `CC(NC(=O)NCCCN1CCCC1)c1nncn1C` (centres undefined) is -5.961%.
As to `CN(C)S(=O)(=O)N1CC[C@]2(C[C@@H](Oc3cccnc3)CO2)C1.O=C(O)C(F)(F)F`, the “Percent Effect” value came to -11.53%.
Take `CN1CCOCC2(CCCN(C(=O)Cc3ccncc3)C2)C1.O=C(O)C(F)(F)F` (centres undefined): the “Percent Effect” value is given as -28.6%.
The figure for `Clc1ccc2cccnc2c1CN1CCCCC1Cn1cncn1` (centres undefined) is 36.55%; for `O=C(CCc1ccccc1F)NS(=O)(=O)c1ccc2c(c1)OCCO2` it is -5.66%.
Then `CC(=O)c1cc(CN2C[C@H]3CC[C@@H]2CN(S(=O)(=O)N(C)C)C3)cs1`, with -20.68%; and `CCCc1cc(=O)n(CC(=O)NC(C)C)c(-n2nc(C)cc2C)n1`, with 96.11%; and `CC(=O)N1CCc2c(nc(N(C)C)nc2NCc2cccs2)C1`, with -2.548%.
Then `COc1cc(CN2CCCC2)ccc1Oc1ncccc1C(F)(F)F`, with -12.36%; and `Cl.NCCC(=O)Nc1ccc(-c2ccccc2)cc1`, with 3.2%; and `CC(C)c1nc(N2CCC(N3CCCCCC3)CC2)c2cnn(C)c2n1`, with 94.23%.
`Cc1ccc2c(c1)CCC21CCN(C(=O)CN(C)C)CC1.O=C(O)C(F)(F)F`: the “Percent Effect” value is reported as -22.19%.
Take `Cc1ccc(CN2CCC3(CC2)CN(c2cnn(C)c2)C(=O)CO3)o1.O=C(O)C(F)(F)F`: the “Percent Effect” value was -7.35%.
The figure for `N#Cc1ccc(C(=O)NCCCNc2ccc(C(F)(F)F)cn2)cc1` is 28.89%; for `c1ccc(-c2cc(CN3CCCC(Cn4cncn4)C3)on2)cc1` (centres undefined) it is -1.952%.
In the case of `COC(=O)N1C[C@H]2CC[C@@H]1CN(Cc1cscn1)C2`, the “Percent Effect” value is 1.905%.
Then `O=C(c1ncccn1)N1C[C@@H]2COC[C@]2(COc2cccnc2)C1`, with 26.01%; and `CC1CCC(N2Cc3nc(N)ncc3C2=O)CC1` (centres undefined), with 7.341%; and `c1ccc(CCN2CCCC2c2ccnc(Nc3cnccn3)n2)cc1` (centres undefined), with 57.03%.
Then `c1csc(-c2noc(CNCCn3cccn3)n2)c1`, with -3.991%; and `CC(=O)N1N=C(c2ccccc2)OC1C(=O)NCCc1ccc(Cl)cc1` (centres undefined), with 7.805%; and `Cc1nc(CN(C)C2CCN(Cc3nc4ccccc4n3C)C2)no1` (centres undefined), with 69.83%.
The figure for `CSCC(=O)Nc1nccn1Cc1ccc(Br)cc1` is 103.2%.
Take `COc1ccc(CN2CC[C@H]3[C@H]2CCN3C(=O)c2cnn(C)c2)cc1.O=C(O)C(F)(F)F`: the “Percent Effect” value was 1.435%.
As for `Fc1cccc(Cl)c1CNCCCOc1ccccn1`, the “Percent Effect” value was found to be -11.57%.
As to `CC(C)C(NC(=O)Nc1ccc(F)cc1)C(=O)N(C)C` (centres undefined), the “Percent Effect” value turned out to be 54.32%.
As for `COCCNc1nc2c(c(NCc3ccncc3)n1)CCNCC2`, the “Percent Effect” value is -8.417%.
The figure for `Cc1ccc2c(c1)CN(C(=O)c1ccncc1)C(CN(C)C)CO2.Cl` (centres undefined) is -12.12%; for `Cc1nn(C)c(C)c1S(=O)(=O)NCCn1ccc(-c2cccs2)n1` it is -25.61%.
In the case of `Cc1nc(NCc2noc(C3CCCO3)n2)c2ccsc2n1` (centres undefined), the “Percent Effect” value is on record as 12.93%.
Consider `CN(C)S(=O)(=O)NCc1cccnc1Oc1ccc(F)cc1F`, for which the “Percent Effect” value is -13.26%.
Then `Cc1ccc(Cl)cc1N1CCC(CNC(=O)Cn2cccn2)C1` (centres undefined), with 6.122%; and `COCCN1CC[C@@H]2OC[C@H](C(=O)NCc3cccs3)C[C@@H]2C1.O=C(O)C(F)(F)F`, with -7.487%.
The figure for `O=CO.c1nc(CN2CCCC(Cc3ccc(NC4CCCC4)nn3)C2)c[nH]1` (centres undefined) is 20.05%.
Then `CNC(=O)C1CCN(Cc2nc(-c3ccc(SC)cc3)oc2C)C1` (centres undefined), with 12.81%; and `CCCc1nc(N2CCCCC2)c2c(n1)c(C)nn2CC`, with -7.298%; and `COc1ccc(CNC(=O)CN2CCc3ccccc32)cc1`, with -48.79%.
As for `COc1ccc(CN2CCC3(CC2)CC(CC(=O)NC(C)C)CO3)cc1.O=C(O)C(F)(F)F` (centres undefined), the “Percent Effect” value is 0.5964%.
Then `CC(C)c1nn(C)cc1CNC1CCOc2ccccc21.Cl` (centres undefined), with -5.42%.
The figure for `CC(Cn1cccn1)NCc1nc(-c2ccccn2)no1` (centres undefined) is -7.12%.
Then `Cc1ccc(CN2CCC3(CCC(=O)N3CC(=O)N(C)C)CC2)s1.O=C(O)C(F)(F)F`, with 11.8%; and `CN(C)C(=O)CNC(=O)c1ccc2ccc(N(C)CC3CC3)n2c1`, with 51.54%; and `Cc1ccc(N2CCCC(c3[nH]ncc3Cc3ccccc3)C2)nn1` (centres undefined), with 8.561%.
With `OCc1csc(N2CCCC(COc3cccc(F)c3)C2)n1` (centres undefined), the “Percent Effect” value is -18.57%.
As for `Cc1nc(CN2C(=O)C[C@H]3[C@H]2CCN3CC2CCOC2)cs1.O=C(O)C(F)(F)F` (some centres undefined), the “Percent Effect” value is on record as -4.028%.
The figure for `Cc1noc([C@@H]2CC[C@@H]3[C@@H](CCN3S(=O)(=O)c3ccccc3)O2)n1` is -26.97%.
Consider `CCOC1COC2(CCN(Cc3ccc(F)cc3)CC2)C1.O=C(O)C(F)(F)F` (centres undefined), for which the “Percent Effect” value is listed as -14.13%.
As for `Cc1cnc(NC(=O)c2cccc(CN(C)Cc3snnc3C)c2)s1`, the “Percent Effect” value is 9.507%.
Then `CC(C)NC(=O)c1cc2c(s1)CCN2C(=O)CN(C)C`, with -7.193%; and `c1ccc(-c2cc(CN3C[C@@H]4CC[C@H](C3)N(CC3CCC3)C4)on2)cc1`, with 105.8%; and `COCCNC1(c2ccc(Cl)cc2)CCOCC1`, with 20.91%.
The figure for `Cc1ccc(NC(=O)NC(C)Cn2cccn2)cc1` (centres undefined) is 0.5452%.
`Cl.NCC(=O)N1CCC(c2ccnc(Nc3cc(C(F)(F)F)ccn3)n2)C1` (centres undefined): the “Percent Effect” value is given as -2.931%.
Then `CC(C)C[C@H](N)COc1cccc(F)c1Oc1ccccc1`, with 5.666%; and `Cc1sc2nc(CCN)nc(N3CCS(=O)(=O)CC3)c2c1C`, with 12.97%; and `c1cnc(-c2nc(CN3CCn4c(nnc4C4CC4)C3)cs2)nc1`, with 18.84%.
As to `Cc1ccc(-c2nc(CNS(=O)(=O)N(C)C)[nH]c2-c2ccccn2)cc1`, the “Percent Effect” value was determined as 101.5%.
The figure for `Cc1cnn(CC(=O)NCC2CCN(c3cc(Cl)ccc3C)C2)c1` (centres undefined) is 0.4801%.
For the molecule `O=C(c1ccoc1)N1CC[C@H]2C[C@@H](c3nnc(C4CC4)o3)O[C@@H]2C1`, the “Percent Effect” value is given as 19.79%.
The figure for `O=C(C1CCCCC1)N1C[C@@H]2CCN(c3cnccn3)C[C@@H]2C1.O=C(O)C(F)(F)F` is 23.71%.
As for `COc1cc(C)c(-c2ccc(F)c3c2OC(CN)C3)cc1C` (centres undefined), the “Percent Effect” value was determined as 51.67%.
Take `COc1cc(C)cc(C(C(=O)O)N(C)Cc2ccon2)c1OC` (centres undefined): the “Percent Effect” value is recorded as 14.77%.
For `COc1cccc(CNCc2nc3ccccc3c(=O)[nH]2)c1`, the “Percent Effect” value is on record as 81.36%.
Take `Cc1noc([C@@H]2C[C@H](NC(=O)Nc3ccccc3)CN2C)n1`: the “Percent Effect” value is reported as -29.39%.
The figure for `Cc1nc(NC(=O)C2(C)CN(C)CCO2)sc1C.Cl` (centres undefined) is -1.317%.
`O=C(O)C1(Oc2ccc3c(c2)OCO3)CCN(C2CCOCC2)CC1`: the “Percent Effect” value stood at -2.757%.
The figure for `CC(C)(C)C(=O)N1C[C@H](c2ccsc2)[C@H]2CN(C3CCCC3)CC[C@H]21.Cl` is -4.306%; for `CC(C)(O)CCc1cccc(C(=O)NCc2cnn3cccnc23)c1` it is -5.166%; for `CCc1nc(CN2CCCN(C(=O)COCC3CC3)CC2)cs1` it is 155.1%.
Turning to `CN(C)CCN1CCO[C@H]2CN(C(=O)c3ccsc3)C[C@H]21.O=C(O)C(F)(F)F.O=C(O)C(F)(F)F`, the “Percent Effect” value was 25.92%.
The figure for `O=C(O)C(F)(F)F.O=C(O)C(F)(F)F.c1cnc(N2CC3(CCN(Cc4cccnc4)C3)C2)nc1` is -26.88%; for `O=C(Nc1nccs1)C1CCCN1Cc1ccccn1` (centres undefined) it is 103.1%.
Then `COCCN1CCC2(CC1)CC(NCc1ccc(C)s1)c1ccccc12.O=C(O)C(F)(F)F.O=C(O)C(F)(F)F` (centres undefined), with 1.76%.
